Experimental data: PubChem BioAssay (NCATS)
Some of the results follow. Activity calls are given as the source filed them. Calls come from the whole dose curve; as a rule, active = well fitted inhibition curve with a large enough effect; inconclusive = small, poorly fitted or top-dose-only effect, or another doubt; inactive = no such curve, though single readings can be large or run the other way.

Target: Vitamin D3 receptor (Homo sapiens) (UniProt P11473)
Assay: qHTS for Inhibitors of the vitamin D receptor (VDR): Hit Validation using a Fluorescein Assay (AID 602200)
Settings: VDR-coactivator binding, fluorescein fluorescence polarization
Text: The vitamin D receptor (VDR) is a ligand-activated transcription factor and is partially responsible for the regulation of the endocrine system. This includes the transcriptional regulation of genes involved in the production of the parathyroid hormone (PTH) and the regulation of the blood calcium level. High levels of PHT can cause hypercalcemia in the case of primary and tertiary hyperparathyroidism. The VDR-mediated gene regulation, activated by its ligand 1,25-dihydroxyvitamin D3 (1,25-(OH)2D3), is governed by the recruitment of coactivators. Our hypothesis is that small molecules, with the ability to inhibit the interaction between VDR and certain coactivators, are able to selectively modulate VDR-mediated transcription. Our long term objective is the application these VDR-coactivator inhibitors to study the role of VDR-coactivator binding for specific VDR regulated genes. Ultimately, these molecules can be developed into new treatments for hypercalcemic hyperparathyroidism. No small molecule or non-peptide inhibitors are known for the VDR-coactivator interaction.
In a collaboration between the University of Wisconsin, Milwaukee and the NIH Chemical Genomics Center (NCGC) a HTS-compatible enzymatic assay was developed. The assay uses fluorescence polarization as its read-out to measure the inhibition between VDR and coregulator peptide SRC2-3 exerted by small molecules. This assay was used to screen the NIH Molecular Libraries Small Molecule Repository (MLSMR). The HTS assay detects polarization at 665 nm emitted by the Alexa Fluor 647 dye. This validation assay measures polarization of fluorescein emission at 521 nm
NIH Chemical Genomics Center [NCGC]
NIH Molecular Libraries Probe Centers Network [MLPCN]
Assay Submitter (PI): Alexander Arnold, University of Wilwaukee
Four microliter of either 1.5 uM VDR-LBD, 5 uM LG19078, and 5 nM SRC2-3 Fluorescein (all final concentrations) in columns 1, 2, and 5 to 48 or 5 nM SRC2-3 Fluorescein in columns 3 and 4 are dispensed into black medium-binding solid bottom Greiner plates. Both solutions are kept at 4 deg C and protected from light and dispensed using a Kalypsys dispenser. Then 23 nl of compounds and controls are added with Kalypsys pintool. […] Plate is centrifuged at 1000 RPM for 15 seconds to remove any residual bubbles. The plate is then incubate at ambient room temperature for 2 hours. It is then read on the Envision for a fluorescent polarization read-out (Ex 495 nm/Em 520 nm)
Potency is the fitted concentration of half-maximal effect.

Chain of Vitamin D3 receptor (Homo sapiens) (P11473 whole entry, looked up): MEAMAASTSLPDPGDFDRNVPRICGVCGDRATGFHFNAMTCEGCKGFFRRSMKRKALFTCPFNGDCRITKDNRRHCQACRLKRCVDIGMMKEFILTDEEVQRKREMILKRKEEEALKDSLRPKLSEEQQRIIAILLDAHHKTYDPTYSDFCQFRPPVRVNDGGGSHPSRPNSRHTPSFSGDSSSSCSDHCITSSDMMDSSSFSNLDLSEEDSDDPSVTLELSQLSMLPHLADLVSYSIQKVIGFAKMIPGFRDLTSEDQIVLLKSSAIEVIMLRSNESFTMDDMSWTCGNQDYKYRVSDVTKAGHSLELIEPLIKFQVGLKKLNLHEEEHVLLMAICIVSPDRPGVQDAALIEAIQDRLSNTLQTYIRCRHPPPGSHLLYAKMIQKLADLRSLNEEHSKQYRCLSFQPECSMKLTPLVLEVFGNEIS

Potency, active:
O=C(/C=C/c1ccc(Cl)c([N+](=O)[O-])c1)c1cccnc1 2.51 µM
CC(=O)N1CC[n+]2c(-c3ccc([N+](=O)[O-])cc3)csc21 3.98 µM
CC(=O)N(C1=C(Cl)C(=O)c2ccccc2C1=O)c1ccc(C(=O)O)cc1 2.82 µM
O=C1C=C(c2ccc(Cl)cc2)C(=O)N1Nc1ccccc1 1.78 µM
CC1CCN(C(=S)c2ccc(-c3ccc(Cl)cc3Cl)o2)CC1 25.1 µM
O=C(Nc1nc(-c2ccncc2)cs1)C1COc2ccccc2O1 (stereo not given) 3.16 µM
CCOC(=O)c1sc(=S)n2c1[nH]c(=O)c1ccc(C(=O)OC)cc12 6.31 µM
O=c1[nH]c(/C=C\c2cccc(C(F)(F)F)c2)nc(O)c1[N+](=O)[O-] 10 µM
Cc1ccc(O)c(NC(=O)CCS(=O)(=O)c2nc(-c3ccc4c(c3)OCO4)cc(C(F)(F)F)n2)c1 6.31 µM
COc1ccc(OCc2nnc3n2N=C(c2ccccc2)C(CC(=O)O)S3)cc1 (stereo not given) 1.12 µM
COC(=O)c1sc(-c2ccc(C(C)(C)C)cc2)cc1NC(=O)/C=C/C(=O)O 14.1 µM
CCCCS(=O)(=O)c1oc(-c2cccs2)nc1S(=O)(=O)c1ccccc1 3.16 µM
C[C@@H](NC(=O)OC(C)(C)C)c1nnc(S(=O)(=O)Cc2ccccc2)o1 17.8 µM
CCOc1ccc(N(Cc2ccccc2)C(=O)c2nc(S(C)(=O)=O)ncc2Cl)cc1 3.55 µM
O=C(/C=C/c1ccccc1)c1ccccc1O 14.1 µM
c1ccc2c(C[n+]3csc4ccccc43)cccc2c1 7.08 µM
Cc1ccc(-c2nc3ccccn3c2Nc2c(C)cccc2C)o1 28.2 µM
Cc1cc(C)nc(S/C=C/C(=O)c2ccccc2)n1 3.55 µM
O=C(Nc1ccccc1)c1nnsc1S(=O)(=O)c1ccc(Cl)cc1 7.08 µM
Cc1cccc(Oc2c([N+](=O)[O-])c(=O)n(C)c3ccccc23)c1 20 µM
